The results in this text go back to PubChem BioAssay (NCI).

About 79,000 compounds went through this panel and 15% of them were active in at least one assay; those are over-represented in the sample as a whole. A number with no mark means an inactive call. The source made the active and inactive calls. No stated cut-off is given here; in the data, active means growth inhibition above about 70%; inactive means the rest.

The nature of test [1]: NCI Yeast Anticancer Drug Screen. Data for the rad50 strain (AID 155).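 Further: 0% = growth of vehicle-only cultures of the same strain.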 The following applies: S. cerevisiae rad50 strain growth inhibition, hits give high values. In a few lines: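 Compounds were tested on a yeast strain with an engineered DNA damage repair alteration; the reported value is growth inhibition normalised to vehicle treatment.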
Test [2] in a line: NCI Yeast Anticancer Drug Screen. Data for the mec2-1 strain (AID 157). The following applies: S. cerevisiae mec2-1 strain, hits give high values. In short, it runs like this: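 Mutant yeast (mec2-1) grown with compound; growth inhibition relative to vehicle control reported.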
Test [3] can be described thus: NCI Yeast Anticancer Drug Screen. Data for the sgs1 mgt1 strain (AID 161).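 Further: 0% = growth of cultures given vehicle only.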 As to conditions: S. cerevisiae sgs1 mgt1 strain, hits give high values. In a few lines: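 Growth of a repair-deficient yeast mutant was monitored after compound treatment and expressed as inhibition relative to vehicle-treated cultures.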
A short description of test [4]: NCI Yeast Anticancer Drug Screen. Data for the cln2 rad14 strain (AID 165).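 Further: 0% = growth equal to vehicle treated cultures.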 As to conditions: S. cerevisiae cln2 rad14 strain, hits give high values. In a few lines: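 Readout is yeast growth inhibition versus vehicle-treated controls, using a strain with cln2 and rad14 alterations exposed to compound.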
Test [5] is described as follows: NCI Yeast Anticancer Drug Screen. Data for the bub3 strain (AID 167). As to conditions: S. cerevisiae bub3 mutant strain, hits give high values. In short, it runs like this: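 Growth of a checkpoint-deficient yeast mutant is measured after compound exposure. Values represent inhibition relative to vehicle.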
Test [6] can be described thus: NCI Yeast Anticancer Drug Screen. Data for the mlh1 rad18 strain (AID 175). As to conditions: S. cerevisiae mlh1 rad18 strain growth inhibition, hits give high values. In a few lines:
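Genetically defined yeast (DNA repair-deficient) exposed to compounds; growth inhibition determined relative to vehicle.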

[7] abbreviates: at 5.0 µM (retest, dose inferred, filed as 0.5).
The mark [8] stands for this setting: at 50.0 µM (retest, dose inferred, filed as 5.0).

`NC(CS/C(Cl)=C/Cl)C(=O)O` (configuration not stated): the growth inhibition in test [1] (setting [7]) is 48%; in test [1] (setting [8]), 92% (active); in test [1] (at 50.0 µM) it was 92.3% (active); in test [2] (setting [7]) it was 47%; in test [2] (setting [8]), 96% (active); in test [2] (at 50.0 µM), 93.8% (active). In addition, the growth inhibition in test [3] (setting [7]) was 34%; in test [3] (setting [8]), 94% (active); in test [3] (at 50.0 µM), 93.5% (active); in test [4] (setting [7]), 41%; in test [4] (setting [8]), 96% (active); in test [4] (at 50.0 µM), 92.3% (active). The growth inhibition is 19% in test [5] (setting [7]); 94% (active) in test [5] (setting [8]); 89.4% (active) in test [5] (at 50.0 µM); 89% (active) in test [6] (setting [7]); 97% (active) in test [6] (setting [8]); 97.5% (active) in test [6] (at 50.0 µM).

On to `CCCCCCCCCCCCCCCCCC[S+](C)CC` (configuration not stated), for which the growth inhibition in test [1] (setting [7]) was 97% (active); in test [1] (setting [8]), 94% (active); in test [1] (at 50.0 µM), 90.2% (active); in test [2] (setting [7]) it was 99% (active); in test [2] (setting [8]) it was 98% (active); in test [2] (at 50.0 µM) it was 92.9% (active). Moreover, the growth inhibition was 99% (active) in test [3] (setting [7]); 99% (active) in test [3] (setting [8]); 92.9% (active) in test [3] (at 50.0 µM); 99% (active) in test [5] (setting [7]); 98% (active) in test [5] (setting [8]); 91.5% (active) in test [5] (at 50.0 µM). Moreover, the results for the growth inhibition in test [6] (setting [7]), in test [6] (setting [8]) and in test [6] (at 50.0 µM) were 98% (active), 97% (active) and 90.3% (active), respectively.

Take `O=C(NNc1ccccc1)OCc1ccccc1`: the growth inhibition in test [1] (setting [7]) is 41%; in test [1] (setting [8]), 79% (active); in test [1] (at 50.0 µM), 55%; in test [2] (setting [7]), 43%; in test [2] (setting [8]), 86% (active); in test [2] (at 50.0 µM), 20.5%. Also, the growth inhibition in test [3] (setting [7]) was 42%; in test [3] (setting [8]) it was 95% (active); in test [4] (setting [7]), 55%; in test [4] (setting [8]), 97% (active); in test [5] (setting [7]), 50%; in test [5] (setting [8]), 94% (active). Besides, the growth inhibition in test [6] (setting [7]) was 29%; in test [6] (setting [8]) it was 84% (active); in test [6] (at 50.0 µM), 32.5%.

In the case of `CCOC(=O)NC(/C=C/c1ccccc1)NC(=O)OCC`, the growth inhibition is -2% in test [1] (setting [7]); -27% in test [1] (setting [8]); 61.8% in test [1] (at 50.0 µM); -1% in test [2] (setting [7]); -31% in test [2] (setting [8]); 29.6% in test [2] (at 50.0 µM). Further, the growth inhibition was -4% in test [3] (setting [7]); -29% in test [3] (setting [8]); 30.1% in test [3] (at 50.0 µM); 5% in test [4] (setting [7]); -33% in test [4] (setting [8]); 29.9% in test [4] (at 50.0 µM). Also, the growth inhibition in test [6] (setting [7]) was 1%; in test [6] (setting [8]), -26%; in test [6] (at 50.0 µM), 83.6% (active).

As for `[O-][n+]1cccc2cccc(O)c21`, the growth inhibition was 2% in test [1] (setting [7]); 61% in test [1] (setting [8]); -1% in test [2] (setting [7]); 16% in test [2] (setting [8]); 1% in test [3] (setting [7]); 48% in test [3] (setting [8]). Also, the growth inhibition was -3% in test [4] (setting [7]); 2% in test [4] (setting [8]); 1% in test [5] (setting [7]); 20% in test [5] (setting [8]); -12% in test [6] (setting [7]); 49% in test [6] (setting [8]).

Regarding `O/N=C1\c2ccccc2-c2ccc(F)cc21`, the growth inhibition was 20% in test [1] (setting [7]); 90% (active) in test [1] (setting [8]); 95% (active) in test [1] (at 50.0 µM); 13% in test [3] (setting [7]); 87% (active) in test [3] (setting [8]); 91.6% (active) in test [3] (at 50.0 µM). Besides, the growth inhibition in test [4] (setting [7]) is 5%; in test [4] (setting [8]), 71% (active); in test [4] (at 50.0 µM), 63%; in test [5] (setting [7]) it was 1%; in test [5] (setting [8]) it was 77% (active); in test [5] (at 50.0 µM) it was 91.1% (active). Also, the growth inhibition in test [6] (setting [7]) is 13%; in test [6] (setting [8]) it was 78% (active); in test [6] (at 50.0 µM), 93.8% (active).

With `Oc1ccc2ccccc2c1N=Nc1ccccn1`, the growth inhibition in test [1] (setting [7]) is 35%; in test [1] (setting [8]), 91% (active); in test [1] (at 50.0 µM), 98.2% (active); in test [2] (setting [7]) it was -4%; in test [2] (setting [8]), 96% (active); in test [2] (at 50.0 µM) it was 96.7% (active). In addition, the growth inhibition in test [4] (setting [7]) was 10%; in test [4] (setting [8]), 94% (active); in test [4] (at 50.0 µM) it was 92.8% (active); in test [5] (setting [7]) it was -26%; in test [5] (setting [8]), 92% (active); in test [5] (at 50.0 µM), 96.7% (active). The growth inhibition is 27% in test [6] (setting [7]), 94% (active) in test [6] (setting [8]) and 97.7% (active) in test [6] (at 50.0 µM).

On to `CC(C)(C)CC(C)(C)c1ccc(OCCOCCSC(=N)N)cc1`, for which the growth inhibition in test [1] (setting [7]) is 5%; in test [1] (setting [8]) it was 99% (active); in test [1] (at 50.0 µM), 46.4%; in test [3] (setting [7]), 23%; in test [3] (setting [8]), 99% (active); in test [3] (at 50.0 µM), 40.1%. Also, the growth inhibition in test [4] (setting [7]) is 13%; in test [4] (setting [8]), 99% (active); in test [4] (at 50.0 µM) it was 99.2% (active); in test [5] (setting [7]), 5%; in test [5] (setting [8]), 99% (active); in test [5] (at 50.0 µM) it was 99.5% (active). Also, the growth inhibition in test [6] (setting [7]) was 24%; in test [6] (setting [8]), 98% (active); in test [6] (at 50.0 µM), 97.6% (active).

For the compound `N#Cc1ccc(Br)cc1[N+](=O)[O-]`, the growth inhibition in test [1] (setting [7]) is 45%; in test [1] (setting [8]), 64%; in test [1] (at 50.0 µM) it was 91.2% (active); in test [2] (setting [7]), 41%; in test [2] (setting [8]), 63%; in test [2] (at 50.0 µM) it was 93.2% (active). Also, the growth inhibition in test [3] (setting [7]) was 74% (active); in test [3] (setting [8]), 100% (active); in test [4] (setting [7]), 90% (active); in test [4] (setting [8]), 100% (active); in test [5] (setting [7]) it was 87% (active); in test [5] (setting [8]), 100% (active). Moreover, the growth inhibition was 33% in test [6] (setting [7]), 61% in test [6] (setting [8]) and 92% (active) in test [6] (at 50.0 µM).

As to `O=C1/C(=C\c2ccc([N+](=O)[O-])cc2)CS(=O)(=O)C/C1=C/c1ccc([N+](=O)[O-])cc1`, the growth inhibition in test [1] (setting [7]) is 81% (active); in test [1] (setting [8]) it was 96% (active); in test [2] (setting [7]) it was 97% (active); in test [2] (setting [8]), 98% (active); in test [3] (setting [7]) it was 93% (active); in test [3] (setting [8]) it was 96% (active). For the same compound, the growth inhibition in test [3] (at 50.0 µM) was 87.2% (active); in test [4] (setting [7]), 91% (active); in test [4] (setting [8]), 97% (active); in test [4] (at 50.0 µM), 86.8% (active); in test [5] (setting [7]) it was 97% (active); in test [5] (setting [8]), 99% (active). Also, the growth inhibition is 87.6% (active) in test [5] (at 50.0 µM), 94% (active) in test [6] (setting [7]) and 96% (active) in test [6] (setting [8]).

Take `O=C1CCC2(C=C(Br)C(=O)C(Br)=C2)O1`: the growth inhibition in test [1] (setting [7]) was 42%; in test [1] (setting [8]), 87% (active); in test [1] (at 50.0 µM), 91.8% (active); in test [2] (setting [7]), 46%; in test [2] (setting [8]) it was 96% (active); in test [2] (at 50.0 µM), 93.5% (active). Also, the growth inhibition in test [3] (setting [7]) was 92% (active); in test [3] (setting [8]), 99% (active); in test [4] (setting [7]), 91% (active); in test [4] (setting [8]) it was 99% (active); in test [5] (setting [7]) it was 92% (active); in test [5] (setting [8]), 100% (active). Moreover, the growth inhibition was 31% in test [6] (setting [7]), 94% (active) in test [6] (setting [8]) and 92.3% (active) in test [6] (at 50.0 µM).

As to `CC(=O)Oc1c(Br)cc(Br)cc1C(OC(C)=O)OC(C)=O`, the growth inhibition is 20% in test [1] (setting [7]); 96% (active) in test [1] (setting [8]); 8% in test [2] (setting [7]); 87% (active) in test [2] (setting [8]); 19% in test [3] (setting [7]); 99% (active) in test [3] (setting [8]). Also, the growth inhibition in test [4] (setting [7]) was 3%; in test [4] (setting [8]), 52%; in test [5] (setting [7]), 6%; in test [5] (setting [8]), 99% (active); in test [6] (setting [7]) it was -5%; in test [6] (setting [8]), 93% (active).
